# From PubChem
# Shown are actives, neighbours in structure and some others; about 19% of the full set was active somewhere.
# TDP1 cell CPT: qHTS for Inhibitors of human tyrosyl-DNA phosphodiesterase 1 (TDP1): qHTS in cells in presence of CPT; chicken DT40 Tdp1-/-;hTDP1 cells + 20 nM CPT, ATP luminescence, 48 h; Potency, µM (top dose mostly 46.2 µM), for the others: at the top dose activity change, negative = growth inhibition, actives largely listed as inhibitors; 420,000 tested, 12% active; AID 686979, 2013; further: potency means the concentration at half of the fitted maximal effect; nearly all actives have a fitted effect of over 55% in size
#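 Chicken DT40 Tdp1-/- cells stably complemented with human TDP1 were seeded at 400 cells/well in medium containing 20 nM camptothecin, exposed to pin-transferred compounds, and grown at 37 °C for at least 48 hr. Viability was read as ATP luminescence.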
# IL1B secr inh: qHTS for Inhibitors of Inflammasome Signaling: IL-1-beta AlphaLISA Primary Screen; activity change, % at 57.5 µM; 360,000 tested, 4.7% active; THP-1 LPS/ATP IL-1B secretion, AlphaLISA, 16 h; active compounds read low; in the data active means activity change below about -50%; inconclusive means mostly about -30% to -49%
#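 THP-1 cells pretreated 1 hr with compounds (up to 57.5 uM final), then stimulated with LPS (250 ng/mL final) plus ATP (1.25 mM final); secreted IL-1B measured by AlphaLISA after 16 hr, decreased signal indicating inhibition.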
# TDP1 cell noCPT: qHTS for Inhibitors of human tyrosyl-DNA phosphodiesterase 1 (TDP1): qHTS in cells in absence of CPT | DT40 Tdp1-/- hTDP1 cells, no CPT, ATP luminescence, 48 h | Potency, µM (titrated, usually from 46.2 µM), for the others: top-dose activity change, negative = growth inhibition, hits mostly inhibitors | 420,000 tested, 15% active; further: potency means the concentration at half of the fitted maximal effect; nearly all actives have a fitted effect of over 55% in size
#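 Growth kinetics read by CellTiter-Glo luminescence after ≥48 hr at 37 °C. Cells: DT40 Tdp1-/- stably carrying human TDP1, 400 per well, compound exposure in the absence of CPT (DMSO vehicle).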
# HT1080-NT tox: qHTS for induction of synthetic lethality in tumor cells producing 2HG: qHTS for the HT-1080-NT fibrosarcoma cell line | HT-1080-NT fibrosarcoma viability, CellTiter-Glo ATP luminescence, 48 h | AID 686970, 2013 | 360,000 tested, 1.6% active | Potency, µM (series often up to 46.1 µM), for inactives: at the highest dose activity, negative = less viability, hits mostly cytotoxic;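 further: NT is the 2HG producing partner of a matched IDH1 knockdown line; potency means the concentration at half of the fitted maximal effect; 0% = DMSO-treated cells and -100% = media-only wells without cells; nearly all actives have a fitted effect of over 55% in size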
#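 Luminescent CellTiter-Glo readout after 48 hours of compound exposure at 37 degrees C defined viability of HT-1080-NT cells. Activity was normalized to DMSO wells and cell-free media wells; concentration-response curves were fitted and assigned curve classes.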
# HT1080 IDH1KD tx: qHTS for induction of synthetic lethality in tumor cells producing 2HG: qHTS for the HT-1080-IDH1KD cell line | HT-1080 IDH1 knockdown viability, ATP luminescence, 48 h | Potency, µM (titrated, usually from 46.1 µM), for inactives: at the top dose activity, negative = toxicity, most hits filed as cytotoxic | 360,000 tested, 2% active | AID 686971, 2013;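 further: potency means the concentration at half of the fitted maximal effect; 0% = DMSO wells and -100% = cell-free medium wells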
#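 IDH1KD HT-1080 cells, 750/well, RPMI + 5% FBS; compound pinned after 2 h settling; 48 h, 37 °C; CellTiter-Glo luminescence; % activity normalised to DMSO and no-cell wells; curves fitted, classed by r2 and efficacy.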
# * = called active by the depositor; i = inactive; ? = inconclusive; . = no result shown; [ ] = dose if it differs, or a comment. Unless noted, the call rests on the fitted dose curve; in most records, active means well fitted curve in the direction sought with a large enough effect; inconclusive means small, poorly fitted or top-dose-only effect, or another doubt; inactive means no such curve, though single readings can be large; an effect the other way counts as inactive or inconclusive. Unless noted, on the % scale 0 is the no-effect control and ±100 the full control effect.
SMILES,TDP1 cell CPT,IL1B secr inh,TDP1 cell noCPT,HT1080-NT tox,HT1080 IDH1KD tx
CC(C)c1ccc(NC(=O)Cn2cccc2C2=NC(c3ccccc3)CO2)cc1 (stereo not drawn),?,-8,?,2%,4%
CN1OC[C@@H]2CN(S(=O)(=O)c3cccc4ccccc34)[C@H](c3ccc(-c4ccccc4)cc3)C[C@@H]21,?,25,23µM*,-26%,?
CS/C(N)=N/N=C/c1cc(C)ccc1O,-3%,-26,?,0%,-11%
COc1ccc(C2C(C(=O)NCCN3CCOCC3)c3ccccc3C(=O)N2C2CCCCC2)cc1 (stereo not drawn),7.3µM*,32,5.2µM*,-10%,-2%
COc1ccc(C2CCCN2C(=S)Nc2ccc(C)cc2C)cc1OC (stereo not drawn),-23%,-15,26µM*,4%,-11%
CC(=O)Nc1ccc(CNc2nc(NCC3CC3)nc3ccsc23)cc1,18µM*,-105*,?,?,?
COc1ccc(C(=O)NC(C)CCc2ccccc2)c(O)c1 (stereo not drawn),?,-55*,?,0%,-16%
COc1ccc(-c2cn3nc(N4CCCC(C(=O)Nc5cc(C)ccc5C)C4)sc3n2)cc1 (stereo not drawn),23µM*,.,16µM*,.,.
COc1ccc(C(=O)N/N=C/c2ccc3cccc(O)c3n2)cc1,?,-27,5.2µM*,?,?
O=C(NNc1c(Cl)cc(Cl)cc1Cl)c1cccc([N+](=O)[O-])c1,?,-27,?,-4%,5%
O=C(NCC(c1cccs1)N1CCOCC1)c1ccc(Cl)c([N+](=O)[O-])c1 (stereo not drawn),?,-94*,?,7%,-5%
O=C(O)CCN1C(=O)/C(=C\c2ccncc2)SC1=S,?,-10,?,-6%,0%
CCOc1ccccc1CNC(=O)c1ccc(Sc2ccc(Cl)cc2)c(NC(C)=O)c1,?,-3,?,0%,3%
Cc1ccc(S(=O)(=O)O)cc1C,-5%,.,1%,.,.
O=C(Cn1cnc2c(cnn2-c2ccc(F)cc2)c1=O)NCc1ccco1,2.9µM*,39,5.8µM*,?,18µM*
CCSc1nc(-c2ccc(OC)cc2)n(-c2nc3ccccc3s2)n1,?,20,?,0%,13%
CCN(c1ccccc1)S(=O)(=O)c1ccc(OC)c(OC)c1,-3%,-2,-15%,13%,1%
FC(F)(F)c1cccc(Sc2cc(C(F)(F)F)nc(-c3ccccn3)n2)c1,18µM*,6,21µM*,-1%,-10%
O=C(N/N=C/c1ccc(-c2ccc([N+](=O)[O-])cc2)o1)[C@H]1C[C@@H]1c1ccccc1,?,15,?,3%,11%
CCOc1ccc(NC(=O)CCCN2C(=S)NC(C)(C)CC2C)cc1 (stereo not drawn),4%,4,-1%,12%,7%
COc1ccc2oc(=O)c(-c3nc4ccccc4o3)cc2c1,?,39,?,16%,16%
O=C(C1CC(=O)N(c2ccc3c(c2)OCCO3)C1)N1CCN(c2ccccc2)CC1 (stereo not drawn),-27%,-16,-28%,16%,15%
CCCCC(=O)N1C/C=C\[C@H](c2ccc(OC)cc2)N(Cc2ccc(F)cc2)C(=O)[C@@H]1C,?,8,16µM*,0%,-2%
Cc1ccccc1CNC(=O)C1CCC(=O)N(C2CCCCCC2)C1 (stereo not drawn),-3%,i,?,4%,-2%
Cc1ccc(C)c(N2CCN(C(=O)c3ccc(N4CCCC4=O)cc3)CC2)c1,?,0,16µM*,-3%,-2%
Cn1ccc2c(N3c4ccccc4CCc4ccccc43)cc3c(c21)C1CCC3C1 (stereo not drawn),2.3µM*,-16,5.2µM*,?,?
